Inconclusive results are not listed. The source made the active and inactive calls. The call rests on the fitted dose curve; in most records, active means well fitted curve in the direction sought with a large enough effect; inconclusive means small, poorly fitted or top-dose-only effect, or another doubt; inactive means no such curve, though single readings can be large; an effect the other way counts as inactive or inconclusive.
How the values were obtained:
[1] = molecular target: Glutathione peroxidase 1 (Homo sapiens) (UniProt P07203); assay: Primary qHTS Assay for Inhibitors of Recombinant Selenoprotein Glutathione Peroxidase 1 (GPX1) (AID 1845191); details: recombinant GPX1, GR-coupled NADPH fluorescence, 15 min; series mostly up to 48.8 µM; further: nearly all actives have a fitted effect of over 65% in size; on activity, negative = inhibition: on the % scale 0 is the no-effect control and ±100 the full control effect
Chain of Glutathione peroxidase 1 (Homo sapiens) (P07203 whole entry, looked up): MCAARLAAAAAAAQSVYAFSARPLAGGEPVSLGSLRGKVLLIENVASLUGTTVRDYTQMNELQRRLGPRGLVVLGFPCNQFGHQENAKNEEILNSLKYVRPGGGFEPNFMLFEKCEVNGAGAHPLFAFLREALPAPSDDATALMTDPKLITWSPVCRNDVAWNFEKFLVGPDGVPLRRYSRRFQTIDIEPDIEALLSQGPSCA
How it was run: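 GR-coupled assay: compounds preincubated 30 min at room temperature with GPX1, then reaction started with CHP; final 10 nM GPX1, 1 mM GSH, 0.5 mM CHP, 0.5 mM NADPH, 100 nM GR, 0.01% BSA, pH 7.5 Tris buffer. NADPH fluorescence (340/450 nm) read at 0 and 15 min.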

[2] = molecular target: Phospholipid hydroperoxide glutathione peroxidase GPX4 (Homo sapiens) (UniProt P36969); assay: Primary qHTS Assay for Inhibitors of Recombinant Selenoprotein Glutathione Peroxidase 4 (GPX4) (AID 1845192); details: recombinant GPX4, GR-coupled NADPH fluorescence, 15 min; series mostly up to 50 µM; further: nearly all actives have a fitted effect of over 65% in size; further: potency means the concentration at half of the fitted maximal effect; on activity change, negative = inhibition: on the % scale 0 is the no-effect control and ±100 the full control effect
Chain of Phospholipid hydroperoxide glutathione peroxidase GPX4 (Homo sapiens) (P36969 whole entry, looked up): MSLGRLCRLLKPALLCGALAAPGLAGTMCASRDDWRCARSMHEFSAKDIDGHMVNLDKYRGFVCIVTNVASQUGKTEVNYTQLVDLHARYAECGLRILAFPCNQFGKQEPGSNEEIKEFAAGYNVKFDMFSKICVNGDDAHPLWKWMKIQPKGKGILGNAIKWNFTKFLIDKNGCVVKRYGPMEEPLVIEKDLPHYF
How it was run: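 GR-coupled assay: recombinant GPX4 preincubated 30 min with compound at room temperature; final 200 nM GPX4, 1 mM GSH, 0.5 mM cumene hydroperoxide, 0.5 mM NADPH, 100 nM GR, 0.01% BSA, pH 7.5 Tris. NADPH fluorescence (340/450 nm) read at 0 and 15 min.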

[3] = molecular target: Luciferin 4-monooxygenase (Photinus pyralis) (UniProt P08659); assay: Primary firefly luciferase (FLuc) qHTS assay for identification of artifact compounds. (AID 1845220); details: purified firefly luciferase, luminescence, 5 min; series mostly up to 54.1 µM; further: nearly all actives have a fitted effect of over 60% in size;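 on activity change, negative = inhibition: plate controls were DMSO vehicle for no effect and no enzyme for full effect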
How it was run: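 Enzymatic FLuc inhibition assay: compounds pre-exposed to luciferin/ATP (10 uM each) for 15 min, then purified P. pyralis enzyme at 10 nM added. Read-out: luminescence at 5 min.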

[4] = Primary fluorescence-based thiol-reactive (MSTI) qHTS assay for identification of artifact compounds. (AID 1845221); details: MSTI thiol-reactivity probe, 1 h; series mostly up to 53.8 µM;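 further: thiol-reactive compounds lower the probe fluorescence signal; nearly all actives have a fitted effect of over 65% in size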
How it was run: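 In PBS pH 7.4 with 2% DMSO, each compound met 4 uM MSTI for one hour at ambient temperature, shielded from light, before fluorescence detection.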

[5] = system: Nanoluciferase (engineered Oplophorus gracilirostris luciferase); assay: Primary Nanoluciferase (NLuc) qHTS assay for identification of artifact compounds. (AID 1845222); details: NLuc-conditioned medium, Nano-Glo luminescence, 5 min; series mostly up to 54.1 µM; further: potency means the concentration at half of the fitted maximal effect;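 on activity, negative = inhibition: NLuc secreted into diluted conditioned medium of S16 cells; 0% = DMSO and -100% = no enzyme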
How it was run: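 S16 cell supernatant NLuc, 1:55; cpds qHTS; 15 min RT dark; Nano-Glo substrate 1:100, 5 min; luminescence; Hill fit of % inhibition.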

[6] = Primary redox qHTS assay for identification of artifact compounds. (AID 1845223); details: Amplex Red/HRP redox cycling with DTT, fluorescence; series mostly up to 53.8 µM;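 further: 0% = DMSO and 100% = reference compound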
How it was run: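 Amplex Red (25 uM) and HRP (250 mU/mL) in HBSS, with compounds for 15 min, then 250 uM DTT for 30 min, room temperature, dark. Fluorescence 525/598 nm read; normalized to DMSO and 10 uM DA3003; Hill fit.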

CC(=O)O[C@H]1[C@@]2(O)C[C@H](C)[C@H](OC(=O)c3ccccc3)[C@@H]2[C@@H](OC(=O)CO)[C@]2(OC(C)=O)C[C@H]3C(=O)C(C)(C)C[C@@H]3[C@@]1(C)[C@H]2OC(C)=O
inactive: Potency [1] | Potency [2] | Potency [3] | Potency [4] | Potency [5] | Potency [6]

COc1ccc([C@H]2Cc3cccc(O)c3C(=O)O2)cc1OC
inactive: Potency [1] | Potency [2] | Potency [3] | Potency [4] | Potency [5] | Potency [6]

O=C1C(Cc2ccc(O)cc2)N2C(=O)CCN(C(=O)NCc3ccccc3)C2CN1Cc1cccc2ccccc12 (centres undefined)
inactive: Potency [1] | Potency [2] | Potency [3] | Potency [4] | Potency [5] | Potency [6]

C=C(C)C(=O)O[C@H]1[C@H]2C(=C)C(=O)O[C@@H]2C[C@@H](C)[C@@H]2O[C@@H]2C(=O)[C@](C)(O)[C@@H]1OC(=O)C(=C)C
inactive: Potency [1] | Potency [2] | Potency [3] | Potency [4] | Potency [5] | Potency [6]

Cc1nc(C(=O)N2CCC[C@H]2Cc2nnc(-c3ccccc3)o2)c(-c2ccccc2F)s1
inactive: Potency [1] | Potency [2] | Potency [3] | Potency [4] | Potency [5] | Potency [6]

Cc1noc(-c2ccc(-c3ccc(CC(=O)O)cc3)cc2)c1NC(=O)O[C@H](C)c1ccccc1Cl
active: Potency [5] 9.53 µM
inactive: Potency [1] | Potency [2] | Potency [3] | Potency [4] | Potency [6]

COC1C=C(C)C(O)(CO)C2(C)CCCC(C)(C)C12 (centres undefined)
inactive: Potency [1] | Potency [2] | Potency [3] | Potency [4] | Potency [5] | Potency [6]

CC(C)NC(=O)N1CC[C@H](N=C2Nc3cc(F)ccc3N(CC(F)F)c3ccc(Cl)cc32)C1
inactive: Potency [1] | Potency [2] | activity change, negative = inhibition [3] 1.25% [at 11.6 µM] | activity change, negative = thiol reactive [4] 70.3% [at 11.5 µM] | activity, negative = inhibition [5] 1.94% [at 11.6 µM] | redox activity (% of DA3003) [6] 12.5% [at 11.5 µM]

C[C@@H](O[C@H]1OCCN(Cc2nn(P(=O)(O)O)c(=O)[nH]2)[C@H]1c1ccc(F)cc1)c1cc(C(F)(F)F)cc(C(F)(F)F)c1
inactive: Potency [1] | Potency [2] | Potency [3] | Potency [4] | Potency [5] | Potency [6]

CC(=O)O[C@@H]1CC2C(/C=C(\C)C(=O)[C@@]3(O)C[C@@H](C)[C@H](OC(=O)c4ccccc4)C3/C=C/1C)C2(C)C (some centres undefined)
inactive: Potency [1] | Potency [2] | Potency [3] | Potency [4] | Potency [5] | Potency [6]

CNCCCC1(c2ccccc2)OC(C)(C)c2ccccc21 (centres undefined)
inactive: Potency [1] | Potency [2] | Potency [3] | Potency [4] | Potency [5] | Potency [6]

CC#C[C@@H](CC(=O)O)c1ccc(OCc2ccc(CN3CCC4(C=Cc5ccccc54)CC3)s2)cc1
inactive: Potency [1] | Potency [2] | Potency [3] | Potency [4] | Potency [5] | Potency [6]

O=S(=O)(N[C@H]1CCCC[C@@H]1N1CCOCC1)c1ccc(Cl)cc1
inactive: Potency [1] | Potency [2] | Potency [3] | Potency [4] | Potency [5] | Potency [6]

C=CC(C)(O)CC/C=C(\C)C(=O)OC1C(O)C(CO)OC(OC(=O)C23CCC(C)(C)CC2C2=CCC4C5(C)CCC(OC6OC(COC7OCC(OC(C)=O)C(O)C7OC7OC(COC(C)=O)C(O)C(O)C7OC(C)=O)C(O)C(O)C6OC6OCC(O)C(O)C6O)C(C)(C)C5CCC4(C)C2(C)C(O)C3O)C1OC1OCC(OC2OCC(O)C(OC3OCC(O)C(O)C3O)C2O)C(O)C1O (centres undefined)
inactive: activity, negative = inhibition [1] -15.5% [at 9.52 µM] | outcome [2] inactive [at 9.73 µM] | outcome [3] inactive [at 6.45 µM] | activity change, negative = thiol reactive [4] 140% [at 6.41 µM] | activity, negative = inhibition [5] 0% [at 6.45 µM] | redox activity (% of DA3003) [6] 4.4% [at 6.41 µM]

O=C([C@@H]1CCCN(c2ccc3[nH]c(C4(n5cc(Cl)cn5)CC4)nc3n2)C1)N1CCCC1
active: Potency [2] 25.5 µM
inactive: Potency [1] | Potency [3] | Potency [4] | Potency [5] | Potency [6]

NS(=O)(=O)c1ccc(NC(=O)Nc2ccc(F)cc2)cc1
inactive: Potency [1] | Potency [2] | Potency [3] | Potency [4] | Potency [5] | Potency [6]

COc1cc(-n2cnc3cc(-c4ccc(Cl)cc4)sc3c2=O)ccc1OCCN1CCCC1
inactive: Potency [1] | Potency [2] | Potency [3] | Potency [4] | Potency [5] | Potency [6]

COC(=O)c1ccc(N2CCN(C)CC2)c(NC(=O)c2cccc(OC)c2)c1
inactive: Potency [1] | Potency [2] | Potency [3] | Potency [4] | Potency [5] | Potency [6]

O=C(NCCN1CCOCC1)c1cc2c(Oc3ccc(NC(=O)C4(C(=O)Nc5ccc(F)cc5)CC4)cc3)ccnc2[nH]1
inactive: Potency [1] | Potency [2] | Potency [3] | Potency [4] | Potency [5] | Potency [6]
